# Key:
# Assay in all cases: PBM; 200 nM protein, PBS
# Details in all cases: dsDNA, one strand shown
# HOXB4 [1] = target: HOXB4 (Homo sapiens, UniProt P17483 148-234)
# HOXB6 [2] = target: HOXB6 (Homo sapiens, UniProt P17509 132-218, K202E)
# HOXB4 [3] = target: HOXB4 (Homo sapiens, UniProt P17483 148-234, V174I)
# ALX1 [4] = target: ALX1 (Homo sapiens, UniProt Q15699 118-204, L144V)
# ALX3 [5] = target: ALX3 (Homo sapiens, UniProt O95076 139-225, N203Q)
# ALX1 [6] = target: ALX1 (Homo sapiens, UniProt Q15699 118-204, L144R)
# ALX3 [7] = target: ALX3 (Homo sapiens, UniProt O95076 139-225)
# ALX3 [8] = target: ALX3 (Homo sapiens, UniProt O95076 139-225, L168Q)
# ALX3 [9] = target: ALX3 (Homo sapiens, UniProt O95076 139-225, L168V)
# ALX1 [10] = target: ALX1 (Homo sapiens, UniProt Q15699 118-204)
# ALX3 [11] = target: ALX3 (Homo sapiens, UniProt O95076 139-225, N203S)
# HOXB6 [12] = target: HOXB6 (Homo sapiens, UniProt P17509 132-218)
# HOXC10 [13] = target: HOXC10 (Homo sapiens, UniProt Q9NYD6 254-340)
# HOXC10 [14] = target: HOXC10 (Homo sapiens, UniProt Q9NYD6 254-340, K271E)
# VAX1 [15] = target: VAX1 (Homo sapiens, UniProt Q5SQQ9 86-172)
# VAX1 [16] = target: VAX1 (Homo sapiens, UniProt Q5SQQ9 86-172, T142I)
# VAX1 [17] = target: VAX1 (Homo sapiens, UniProt Q5SQQ9 86-172, K157R)
# ALX4 [18] = target: ALX4 (Homo sapiens, UniProt Q9H161 200-286)
# ALX4 [19] = target: ALX4 (Homo sapiens, UniProt Q9H161 200-286, Q225E)
# PROP1 [20] = target: PROP1 (Homo sapiens, UniProt O75360 56-141)
# PROP1 [21] = target: PROP1 (Homo sapiens, UniProt O75360 56-141, R99H)
# PROP1 [22] = target: PROP1 (Homo sapiens, UniProt O75360 56-141, F88S)
# PROP1 (Homo sapiens, UniProt O75360 56-141, F88S), sequence (O75360 56-141 F88S): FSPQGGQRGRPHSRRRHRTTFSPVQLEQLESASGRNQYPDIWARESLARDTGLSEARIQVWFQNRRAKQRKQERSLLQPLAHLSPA
# HOXB4 (Homo sapiens, UniProt P17483 148-234), sequence (P17483 148-234): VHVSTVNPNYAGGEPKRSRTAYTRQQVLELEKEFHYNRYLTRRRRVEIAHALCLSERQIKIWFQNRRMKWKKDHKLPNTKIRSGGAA
# HOXB4 (Homo sapiens, UniProt P17483 148-234, V174I), sequence (P17483 148-234 V174I): as the sequence (P17483 148-234) above, with V27I counted along it
# ALX3 (Homo sapiens, UniProt O95076 139-225, N203S), sequence (O95076 139-225 N203S): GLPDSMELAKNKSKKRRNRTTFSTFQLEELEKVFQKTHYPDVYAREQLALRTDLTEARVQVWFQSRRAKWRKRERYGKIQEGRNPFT
# ALX3 (Homo sapiens, UniProt O95076 139-225), sequence (O95076 139-225): as the sequence (O95076 139-225 N203S) above, with S65N counted along it
# ALX3 (Homo sapiens, UniProt O95076 139-225, L168Q), sequence (O95076 139-225 L168Q): as the sequence (O95076 139-225 N203S) above, with L30Q, S65N counted along it
# ALX3 (Homo sapiens, UniProt O95076 139-225, N203Q), sequence (O95076 139-225 N203Q): as the sequence (O95076 139-225 N203S) above, with S65Q counted along it
# ALX3 (Homo sapiens, UniProt O95076 139-225, L168V), sequence (O95076 139-225 L168V): as the sequence (O95076 139-225 N203S) above, with L30V, S65N counted along it
# HOXB6 (Homo sapiens, UniProt P17509 132-218, K202E), sequence (P17509 132-218 K202E): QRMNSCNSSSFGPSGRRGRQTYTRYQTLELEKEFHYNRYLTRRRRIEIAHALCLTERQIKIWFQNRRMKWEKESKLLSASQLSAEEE
# ALX4 (Homo sapiens, UniProt Q9H161 200-286, Q225E), sequence (Q9H161 200-286 Q225E): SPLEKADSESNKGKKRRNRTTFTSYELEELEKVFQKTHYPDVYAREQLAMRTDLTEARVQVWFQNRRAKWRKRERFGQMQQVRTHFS
# ALX1 (Homo sapiens, UniProt Q15699 118-204), sequence (Q15699 118-204): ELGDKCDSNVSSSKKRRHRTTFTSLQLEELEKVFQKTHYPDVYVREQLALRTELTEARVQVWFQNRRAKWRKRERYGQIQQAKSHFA
# ALX1 (Homo sapiens, UniProt Q15699 118-204, L144V), sequence (Q15699 118-204 L144V): as the sequence (Q15699 118-204) above, with L27V counted along it
# VAX1 (Homo sapiens, UniProt Q5SQQ9 86-172, K157R), sequence (Q5SQQ9 86-172 K157R): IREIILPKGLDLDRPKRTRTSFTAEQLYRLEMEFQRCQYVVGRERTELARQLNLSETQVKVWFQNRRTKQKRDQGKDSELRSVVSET
# VAX1 (Homo sapiens, UniProt Q5SQQ9 86-172, T142I), sequence (Q5SQQ9 86-172 T142I): as the sequence (Q5SQQ9 86-172 K157R) above, with T57I, R72K counted along it
# PROP1 (Homo sapiens, UniProt O75360 56-141, R99H), sequence (O75360 56-141 R99H): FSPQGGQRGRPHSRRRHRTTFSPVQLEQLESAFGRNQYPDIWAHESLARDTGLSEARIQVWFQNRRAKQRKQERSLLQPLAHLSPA
# VAX1 (Homo sapiens, UniProt Q5SQQ9 86-172), sequence (Q5SQQ9 86-172): as the sequence (Q5SQQ9 86-172 K157R) above, with R72K counted along it
# HOXC10 (Homo sapiens, UniProt Q9NYD6 254-340), sequence (Q9NYD6 254-340): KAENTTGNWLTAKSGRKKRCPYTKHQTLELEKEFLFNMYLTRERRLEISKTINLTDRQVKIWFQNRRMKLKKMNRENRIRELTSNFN
# PROP1 (Homo sapiens, UniProt O75360 56-141), sequence (O75360 56-141): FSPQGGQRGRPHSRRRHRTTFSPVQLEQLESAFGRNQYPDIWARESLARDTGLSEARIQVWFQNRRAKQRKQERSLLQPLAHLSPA
# ALX1 (Homo sapiens, UniProt Q15699 118-204, L144R), sequence (Q15699 118-204 L144R): as the sequence (Q15699 118-204) above, with L27R counted along it
# HOXC10 (Homo sapiens, UniProt Q9NYD6 254-340, K271E), sequence (Q9NYD6 254-340 K271E): as the sequence (Q9NYD6 254-340) above, with K18E counted along it
# ALX4 (Homo sapiens, UniProt Q9H161 200-286), sequence (Q9H161 200-286): as the sequence (Q9H161 200-286 Q225E) above, with E26Q counted along it
# HOXB6 (Homo sapiens, UniProt P17509 132-218), sequence (P17509 132-218): as the sequence (P17509 132-218 K202E) above, with E71K counted along it
sequence,measurement,setting,value
ACCCCCGT,binding signal,HOXB4 [1],"7.65 upbm affinity estimate (log intensity, higher = more binding, comparable within an allelic series)"
same,binding signal,HOXB6 [2],"8.84 upbm affinity estimate (log intensity, higher = more binding, comparable within an allelic series)"
same,binding signal,HOXB4 [3],"7.64 upbm affinity estimate (log intensity, higher = more binding, comparable within an allelic series)"
same,binding signal,ALX1 [4],"6.28 upbm affinity estimate (log intensity, higher = more binding, comparable within an allelic series)"
same,binding signal,ALX3 [5],"7.64 upbm affinity estimate (log intensity, higher = more binding, comparable within an allelic series)"
same,binding signal,ALX1 [6],"6.2 upbm affinity estimate (log intensity, higher = more binding, comparable within an allelic series)"
same,binding signal,ALX3 [7],"7.58 upbm affinity estimate (log intensity, higher = more binding, comparable within an allelic series)"
same,binding signal,ALX3 [8],"7.58 upbm affinity estimate (log intensity, higher = more binding, comparable within an allelic series)"
same,binding signal,ALX3 [9],"7.57 upbm affinity estimate (log intensity, higher = more binding, comparable within an allelic series)"
same,binding signal,ALX1 [10],"6.29 upbm affinity estimate (log intensity, higher = more binding, comparable within an allelic series)"
same,binding signal,ALX3 [11],"7.61 upbm affinity estimate (log intensity, higher = more binding, comparable within an allelic series)"
same,binding signal,HOXB6 [12],"8.76 upbm affinity estimate (log intensity, higher = more binding, comparable within an allelic series)"
GCAGGGCC,binding signal,HOXB4 [1],"7.4 upbm affinity estimate (log intensity, higher = more binding, comparable within an allelic series)"
same,binding signal,HOXC10 [13],"10 upbm affinity estimate (log intensity, higher = more binding, comparable within an allelic series)"
same,binding signal,HOXB4 [3],"7.46 upbm affinity estimate (log intensity, higher = more binding, comparable within an allelic series)"
same,binding signal,HOXC10 [14],"10 upbm affinity estimate (log intensity, higher = more binding, comparable within an allelic series)"
same,binding signal,VAX1 [15],"6.92 upbm affinity estimate (log intensity, higher = more binding, comparable within an allelic series)"
same,binding signal,VAX1 [16],"7 upbm affinity estimate (log intensity, higher = more binding, comparable within an allelic series)"
same,binding signal,VAX1 [17],"6.86 upbm affinity estimate (log intensity, higher = more binding, comparable within an allelic series)"
CCTGTCCC,binding signal,HOXB4 [1],"7.61 upbm affinity estimate (log intensity, higher = more binding, comparable within an allelic series)"
same,binding signal,HOXB4 [3],"7.76 upbm affinity estimate (log intensity, higher = more binding, comparable within an allelic series)"
GCTGCGCC,binding signal,HOXB4 [1],"7.58 upbm affinity estimate (log intensity, higher = more binding, comparable within an allelic series)"
same,binding signal,ALX4 [18],"8.05 upbm affinity estimate (log intensity, higher = more binding, comparable within an allelic series)"
same,binding signal,ALX4 [19],"8.03 upbm affinity estimate (log intensity, higher = more binding, comparable within an allelic series)"
same,binding signal,HOXB4 [3],"7.62 upbm affinity estimate (log intensity, higher = more binding, comparable within an allelic series)"
same,binding signal,ALX3 [5],"7.68 upbm affinity estimate (log intensity, higher = more binding, comparable within an allelic series)"
same,binding signal,ALX3 [7],"7.52 upbm affinity estimate (log intensity, higher = more binding, comparable within an allelic series)"
same,binding signal,PROP1 [20],"6.8 upbm affinity estimate (log intensity, higher = more binding, comparable within an allelic series)"
same,binding signal,PROP1 [21],"6.45 upbm affinity estimate (log intensity, higher = more binding, comparable within an allelic series)"
same,binding signal,ALX3 [8],"7.66 upbm affinity estimate (log intensity, higher = more binding, comparable within an allelic series)"
same,binding signal,ALX3 [9],"7.62 upbm affinity estimate (log intensity, higher = more binding, comparable within an allelic series)"
same,binding signal,PROP1 [22],"6.48 upbm affinity estimate (log intensity, higher = more binding, comparable within an allelic series)"
same,binding signal,ALX3 [11],"7.7 upbm affinity estimate (log intensity, higher = more binding, comparable within an allelic series)"
ACACGAGC,binding signal,HOXB4 [1],"7.84 upbm affinity estimate (log intensity, higher = more binding, comparable within an allelic series)"
same,binding signal,HOXB4 [3],"7.68 upbm affinity estimate (log intensity, higher = more binding, comparable within an allelic series)"
CCTGATTA,binding signal,HOXB4 [1],"11.8 upbm affinity estimate (log intensity, higher = more binding, comparable within an allelic series)"
same,binding signal,HOXB4 [3],"12.4 upbm affinity estimate (log intensity, higher = more binding, comparable within an allelic series)"
CACGAGCC,binding signal,HOXB4 [1],"7.81 upbm affinity estimate (log intensity, higher = more binding, comparable within an allelic series)"
same,binding signal,HOXB4 [3],"7.69 upbm affinity estimate (log intensity, higher = more binding, comparable within an allelic series)"
AGATGATG,binding signal,HOXB4 [1],"10.8 upbm affinity estimate (log intensity, higher = more binding, comparable within an allelic series)"
same,binding signal,HOXB4 [3],"11.1 upbm affinity estimate (log intensity, higher = more binding, comparable within an allelic series)"
ACGTGGCG,binding signal,HOXB4 [1],"7.5 upbm affinity estimate (log intensity, higher = more binding, comparable within an allelic series)"
same,binding signal,HOXB4 [3],"7.6 upbm affinity estimate (log intensity, higher = more binding, comparable within an allelic series)"
CAATAAGA,binding signal,HOXB4 [1],"9.65 upbm affinity estimate (log intensity, higher = more binding, comparable within an allelic series)"
same,binding signal,HOXB4 [3],"9.56 upbm affinity estimate (log intensity, higher = more binding, comparable within an allelic series)"
GTGATGGA,binding signal,HOXB4 [1],"9.37 upbm affinity estimate (log intensity, higher = more binding, comparable within an allelic series)"
same,binding signal,HOXB4 [3],"9.3 upbm affinity estimate (log intensity, higher = more binding, comparable within an allelic series)"
CCCGAGGA,binding signal,HOXB4 [1],"7.28 upbm affinity estimate (log intensity, higher = more binding, comparable within an allelic series)"
same,binding signal,HOXB4 [3],"7.6 upbm affinity estimate (log intensity, higher = more binding, comparable within an allelic series)"
CGGTCACG,binding signal,HOXB4 [1],"7.89 upbm affinity estimate (log intensity, higher = more binding, comparable within an allelic series)"
same,binding signal,HOXB4 [3],"7.75 upbm affinity estimate (log intensity, higher = more binding, comparable within an allelic series)"
CGCCGACG,binding signal,HOXB4 [1],"7.65 upbm affinity estimate (log intensity, higher = more binding, comparable within an allelic series)"
same,binding signal,HOXB4 [3],"7.86 upbm affinity estimate (log intensity, higher = more binding, comparable within an allelic series)"
AGACCCGA,binding signal,HOXB4 [1],"7.82 upbm affinity estimate (log intensity, higher = more binding, comparable within an allelic series)"
same,binding signal,HOXB4 [3],"7.69 upbm affinity estimate (log intensity, higher = more binding, comparable within an allelic series)"
ACGCAATA,binding signal,HOXB4 [1],"9.72 upbm affinity estimate (log intensity, higher = more binding, comparable within an allelic series)"
same,binding signal,HOXB4 [3],"9.78 upbm affinity estimate (log intensity, higher = more binding, comparable within an allelic series)"
CATTTGCG,binding signal,HOXB4 [1],"10.6 upbm affinity estimate (log intensity, higher = more binding, comparable within an allelic series)"
same,binding signal,HOXB4 [3],"10.8 upbm affinity estimate (log intensity, higher = more binding, comparable within an allelic series)"
GCGGCTGA,binding signal,HOXB4 [1],"7.8 upbm affinity estimate (log intensity, higher = more binding, comparable within an allelic series)"
same,binding signal,HOXB4 [3],"7.53 upbm affinity estimate (log intensity, higher = more binding, comparable within an allelic series)"
AATGTACC,binding signal,HOXB4 [1],"10.2 upbm affinity estimate (log intensity, higher = more binding, comparable within an allelic series)"
same,binding signal,HOXB4 [3],"10.3 upbm affinity estimate (log intensity, higher = more binding, comparable within an allelic series)"
ACGTAGCA,binding signal,HOXB4 [1],"7.63 upbm affinity estimate (log intensity, higher = more binding, comparable within an allelic series)"
same,binding signal,HOXB4 [3],"7.7 upbm affinity estimate (log intensity, higher = more binding, comparable within an allelic series)"
GAGCTGCA,binding signal,HOXB4 [1],"7.7 upbm affinity estimate (log intensity, higher = more binding, comparable within an allelic series)"
same,binding signal,HOXB4 [3],"7.45 upbm affinity estimate (log intensity, higher = more binding, comparable within an allelic series)"
